# In the library only some 2.8% were active in any assay of this set; here they are far more common.
# Shn3 3UTR inh: reduction of Shn3 3'UTR firefly luciferase signal, primary screen, Schnurri-3 inhibitor project, cell-based, Clone20 osteoblasts, set 2; Clone20 osteoblast Shn3 3'UTR firefly luciferase, 24 h; inhibition, % at 12.5 µM; actives 0.52% (n = 360,000);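 active = mean inhibition of at least 75% with every replicate also reaching 75%; inconclusive = mean inhibition at least 75% but some replicate below; inactive = mean inhibition below 75%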;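 also: 0% = median of neutral control wells and 100% = pilot-screen positive control compound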
# NSD2 HMT inh: NSD2 histone methyltransferase inhibitors, primary screen, biochemical, AlphaScreen, single concentration, set 2 | Histone-lysine N-methyltransferase NSD2 (Homo sapiens), O96028 | NSD2 peptide methylation, 120 min | inhibition, % at 12.5 µM | actives 0.54% (n = 310,000) | AID 743445, 2014; in the data active = inhibition above about 50%
# Glyco luc inh: increase of ERlucT glycosylation luciferase signal, primary screen, N-linked glycosylation inhibitor project, D54 ERlucT cells, luminescence, set 2 | D54 ERlucT glycosylation luciferase reporter, 24 h; percent of 100 nM tunicamycin response | reporter increase, % at 12.5 µM | actives 0.23% (n = 360,000);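 active = mean luciferase reporter signal, scaled so untreated is 0 and the glycosylation-blocking control 100, at or above a set limit in every replicate; inconclusive = mean reaches the limit but not every replicate does; inactive = mean below the limit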;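 also: luciferase carries N-glycosylation sites so blocking glycosylation raises the light; 0% = median of neutral control wells and 100% = median of 100 nM tunicamycin wells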
# PAX8 reporter: inhibitors of PAX8-driven TPO luciferase reporter, primary screen, RMG-I cells, single concentration | inhibition, % at 12.6 µM | actives 1.2% (n = 360,000) | SteadyGlo, 24 h | AID 652154, 2013;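 active = mean replicate inhibition at least 60% with every replicate also reaching 60%; inconclusive = only one of the two criteria is met; inactive = mean below 60% and not all replicates reaching 60%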;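 also: luciferase light reporting Pax8 driven TPO promoter activity; plate controls were median of neutral control wells for no effect and mitoxantrone controls for full effect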
# Env fusion inh: inhibitors of HIV-1 Env-driven cell-cell fusion, primary screen, HeLa-JRFL effector, CEM21 target cells, luciferase. inhibition, % at 12.3 µM. actives 1.1% (n = 360,000);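 active = mean replicate inhibition score of at least 50 and every replicate individually at or above 50; inconclusive = only one of the two criteria met; inactive = mean below 50 and not all replicates reaching 50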;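 also: 0% = plate neutral controls and 100% = maraviroc near 300 nM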
# LMP1 NFkB inh: EBV LMP1-driven NF-kappaB luciferase reporter inhibitors, primary screen, cell-based, luminescence, single point. inhibition, % at 12.5 µM. LMP1-induced NF-kappaB luciferase reporter cells. actives 0.69% (n = 350,000); in the data active = inhibition above about 41%; inconclusive = no clear call, values can overlap the other calls;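 also: 0% = neutral control wells and 100% = reference inhibitor control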
# An asterisk follows results filed as active; u = inconclusive; x = no result shown; [ ] = dose if it differs, or a comment.
SMILES,Shn3 3UTR inh,NSD2 HMT inh,Glyco luc inh,PAX8 reporter,Env fusion inh,LMP1 NFkB inh
C[C@H]1CN([C@@H](C)CO)C(=O)c2cc(NC(=O)CCN3CCOCC3)ccc2O[C@@H]1CN(C)Cc1ccccc1,x,x,x,-20,-9[16.7 µM],x
COc1ccccc1S(=O)(=O)N(C)C[C@H]1Oc2cc(C#CCC3CCCC3)ccc2S(=O)(=O)N([C@@H](C)CO)C[C@@H]1C,x,x,x,82*,28[16.7 µM],x
C[C@@H]1CCCCO[C@H](CN(C)C(=O)c2ccccc2)[C@H](C)CN([C@@H](C)CO)C(=O)c2cc(NC(=O)Nc3ccc(C(F)(F)F)cc3)ccc2O1,x,x,x,87*,30[16.7 µM],x
CCc1ccc(OCC(=O)NC(NC(=S)Nc2ccccc2C)C(Cl)(Cl)Cl)cc1 (stereo not drawn),60,1,11,116*,x,8
CCOC(=O)[C@H]1[C@H]2COc3ccccc3[C@@H]2N2C(=O)c3cc(C)ccc3NC(=O)[C@@]12C,13,x,1,-23,-19,-11
c1ccc(-c2csc3ncnc(NCCN4CCOCC4)c23)cc1,60,1,-7,8,78*,19
CC(C)c1[nH]nc2c1C(C1C=CCCC1)C(C#N)=C(N)O2 (stereo not drawn),9,2,2,-4,23,6
COc1ccc2[nH]c(C)c(CCN(Cc3cccs3)C(=S)Nc3ccccc3)c2c1,60,x,-1,41,13,-10
COc1ccc(Cc2c(-c3ccco3)nc3c(C)cc(Br)cn23)c(C)c1,7,x,2,48,73*,x
O=C(CSc1nc2ncc(Cl)cc2[nH]1)N1CCOCC1,86*,2,0,-22,19,-4
CCn1c(=NC(=O)CS(=O)(=O)c2ccccc2)sc2cccc(OC)c21,87*,2,-4,-20,57*,12
COc1ccccc1N1CCN(Cc2ccc(OC)c(OC)c2OC)CC1,19,-1,4,11,-16,5
CCN1C(=O)[C@@H]2[C@@H](c3ccc(-c4ccc(Cl)c(Cl)c4)c(OC)c3)N3CCC[C@@]3(C(=O)OC)[C@@H]2C1=O,31,x,-3,70*,-1,5
CO[C@@H]1CN(C)C(=O)c2ccc(NS(=O)(=O)CC(F)(F)F)cc2OC[C@@H](C)N(C(=O)c2ccc3c(c2)OCO3)C[C@@H]1C,x,x,x,-16,65*[16.7 µM],x
Cc1nc2c(o1)C(=O)c1ccccc1C2=Nc1ccccc1,94*,x,-21,10,79*,87*
COc1ccccc1C(C[N+](=O)[O-])c1c(N)n(C)c(=O)n(C)c1=O (stereo not drawn),22,-3,8,64*,-16,x
Cc1cccc(/C=C/C(=O)c2ccc([N+](=O)[O-])o2)c1,22,x,1,28,-82,-89
C#CCn1c(=NC(=O)c2ccc(S(=O)(=O)N3CCc4ccccc4C3)cc2)sc2cc(S(N)(=O)=O)ccc21,97*,x,-14,x,x,12
O=C(CSc1ncnc2nc[nH]c12)c1ccc(Cl)cc1,5,x,u,3,39,4
O=C(Nc1ccc(Cl)cc1C(F)(F)F)c1ccccc1Cl,4,-1,3,31,13,14
O=C(Nc1c(Cl)cc2c(c1Cl)Cc1cc([N+](=O)[O-])ccc1-2)C(Cl)Cl,95*,-2,-9,13,29,-30
COc1cc(/C=C(\C#N)c2ccccn2)cc(OC)c1O,5,7,22,22,-5,-10
Cc1ccc(CNc2nc(C)nc3sc4c(c23)CCC4)cc1,76,-2,-2,x,74*,16
C[C@@H]1CN([C@@H](C)CO)C(=O)c2cc(NS(=O)(=O)c3ccccc3)ccc2O[C@@H](C)CCCCO[C@@H]1CN(C)Cc1ccccc1,x,x,x,-11,-35[16.7 µM],x
COc1ccc(NC(=O)c2cc(CC(C)C)nc3ccccc23)cc1,31,-1,-11,56,78*,2
SMILES,Shn3 3UTR inh,NSD2 HMT inh,Glyco luc inh,PAX8 reporter,Env fusion inh,LMP1 NFkB inh
COCCCNc1cc(C)nc2ccccc12,-5,3,1,x,-19,2
CCC(=O)N1[C@H](C(=O)Nc2nccs2)[C@@H](CO)[C@@H]2Cn3c(ccc(C4=CCCCC4)c3=O)[C@@H]21,x,x,x,-13,x,x
COc1cccc(S(=O)(=O)Nc2ccc3c(c2)[C@H]2C[C@@H](CC(=O)NCCc4ccccc4)O[C@H](CO)[C@H]2O3)c1,x,x,x,47,42[16.7 µM],x
COCC(=O)N(C)C[C@H]1Oc2ncc(-c3ccc(C#N)cc3)cc2C(=O)N([C@@H](C)CO)C[C@H]1C,x,x,x,-1,-18[16.7 µM],x
CO[C@@H]1CC[C@@H]2CCN(C)C(=O)[C@@H](C)CN(C)C(=O)c3cccc(C#N)c3OC[C@H]1O2,x,x,x,-2,15[16.7 µM],x
COc1ccc2[nH]c(=O)c(CN(Cc3cccs3)Cc3nnnn3Cc3ccccc3)cc2c1,-12,0,-2,18,98*,0
O=S(=O)(NCCOc1ccccc1Cl)c1ccc2oc3ccccc3c2c1,3,-2,1,-14,-129,-3
CCCn1c(=O)c(C(=O)OCC)c(O)c2cc(Br)ccc21,13,-1,2,-1,-9,8
C[C@H]1CN([C@@H](C)CO)C(=O)c2cc(NC(=O)Nc3ccc(C(F)(F)F)cc3)ccc2O[C@H]1CN(C)C,x,x,x,-13,x,x
COCCn1c(SCC(=O)Nc2ccc(S(N)(=O)=O)cc2)nc2ccccc21,-2,-3,-4,x,x,-2
C[C@H](CO)N1C[C@H](C)[C@H](CN(C)C(=O)Oc2ccccc2)OCc2cn(nn2)CCCC1=O,x,x,x,11,x,x
O=C(c1ccccc1F)N1CCN(Cc2cccc(Cl)c2)CC1,8,-1,-6,x,69*,19
COCCCNC(=O)CN1C(=O)COc2ccc(S(=O)(=O)N3CCOCC3)cc21,0,-2,0,0,-14,57*
COc1ccccc1N1CCN(Cc2ccc(O)c3ncccc23)CC1,88*,27,6,x,75*,73*
CC(C)NC(=O)N1CC2(C1)[C@@H](c1ccccc1)[C@H](CO)N2C(=O)C1CCC1,x,x,x,-3,10[16.7 µM],x
COc1cc(OC)cc(C(=O)N2CCN(C(=O)c3ccc(OC)c(OC)c3)CC2)c1,7,0,5,x,32,1
CC(=O)Nc1ccc(NC2=C(Cl)C(=O)c3ccccc3C2=O)cc1,x,-7,x,-6,-3,x
Cc1ccnc(NC(=O)Nc2ccc(Br)cc2Cl)c1,-45,-1,-7,-200,-253,48*
CN(C)C(=O)CCCc1nc(-c2ccc(Cl)cc2)no1,-20,-1,-3,x,55*,-29
CC(C)(C)c1nnc(NC(=O)CCS(=O)(=O)Cc2ccccc2)s1,8,0,-7,84*,-7,-4

# Screens (PubChem)
